Cycloheximide cs = Cycloheximide Counterscreen for Small Molecule Inhibitors of Shiga Toxin; cell reporter, cycloheximide protein synthesis inhibition counterscreen; max response, %; 300,000 tested, 12% active; AID 2314, 2010; in the data active = max response mostly above about 13%, no sharp cut-off; inactive = mostly below about 14%; note: read at 38.3 µM for the half of the compounds with a filed dose; 0% is about no effect
Sm TGR block = qHTS Assay for the Inhibitors of Schistosoma Mansoni Peroxiredoxins; Schistosoma mansoni thioredoxin glutathione reductase (TGR), Q962Y6; purified TGR, DTNB reduction, TNB absorbance 405 nm; Potency, µM (titrated, usually from 114 µM), inactives show at the top dose activity change, negative = inhibition, actives largely listed as inhibitors; 360,000 tested, 3% active; AID 485364, 2010; note: potency is the fitted concentration of half-maximal effect; % is set by controls: 0 for no effect and ±100 for the full control effect; nearly all actives have a fitted effect of over 60% in size
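Kinetic colorimetric format: TGR-catalysed, NADPH-driven DTNB reduction monitored via TNB absorbance. Enzyme dispensed at 20 nM; compound exposure 15 min at room temperature before reaction start.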
LmPK inh = qHTS Assay for Inhibitors of Leishmania Mexicana Pyruvate Kinase (LmPK). Q27686. purified LmPK, Kinase-Glo ATP luminescence, 1 h. Potency, µM (top dose mostly 57.5 µM), for inactives: at the highest dose activity change, negative = inhibition, usual class: inhibitors. 290,000 tested, 0.37% active. AID 1721, 2009; note: potency is the fitted concentration of half-maximal effect; % is set by controls: 0 for no effect and ±100 for the full control effect
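Screened at intermediate enzyme activity to detect both inhibitors and activators: LmPK at 0.1 nM, with a 0.5 nM enzyme column as activation reference. PEP 0.5 mM, ADP 0.1 mM; ATP detected by luminescence after 1 h.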
Shiga inhibitor = A qHTS for Small Molecule Inhibitors of Shiga Toxin | 290,000 tested, 9.2% active | inhibition, % at 38.7 µM | AID 2315, 2010 | Vero cells, Shiga toxin protein synthesis inhibition reporter; in the data active = inhibition mostly above about 28%, no sharp cut-off; inactive = mostly below about 43%; note: 0% is about no effect
Tb PYK inh = qHTS of Trypanosoma Brucei Inhibitors | pyruvate kinase (Trypanosoma brucei), Q57TT1 | TbPYK enzyme, Kinase-Glo Plus ATP luminescence, 45 min | Potency, µM (titrated, usually from 76.8 µM), without a hit: at the highest dose activity, negative = inhibition, hits mostly inhibitors | 410,000 tested, 0.12% active | AID 624173, 2012; note: potency is the fitted concentration of half-maximal effect; % is set by controls: 0 for no effect and ±100 for the full control effect; nearly all actives have a fitted effect of over 50% in size
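Enzyme and substrate buffer are dispensed first and compound is pin-transferred. ADP at 130 uM final then starts the reaction, which runs 45 min at room temperature. Detection reagent is added for 10 min before luminescence is imaged.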
FBPA Giardia inh = qHTS Assay for Inhibitors of Fructose-1,6-bisphosphate Aldolase from Giardia Lamblia; A8B2U2; purified Giardia FBPA; 290,000 tested, 0.71% active; Potency, µM (series often up to 59.6 µM), without a hit: top-dose activity, negative = inhibition, hits mostly inhibitors; note: potency is the fitted concentration of half-maximal effect; % is set by controls: 0 for no effect and ±100 for the full control effect; nearly all actives have a fitted effect of over 55% in size
Target sequence (A8B2U2 whole entry, looked up): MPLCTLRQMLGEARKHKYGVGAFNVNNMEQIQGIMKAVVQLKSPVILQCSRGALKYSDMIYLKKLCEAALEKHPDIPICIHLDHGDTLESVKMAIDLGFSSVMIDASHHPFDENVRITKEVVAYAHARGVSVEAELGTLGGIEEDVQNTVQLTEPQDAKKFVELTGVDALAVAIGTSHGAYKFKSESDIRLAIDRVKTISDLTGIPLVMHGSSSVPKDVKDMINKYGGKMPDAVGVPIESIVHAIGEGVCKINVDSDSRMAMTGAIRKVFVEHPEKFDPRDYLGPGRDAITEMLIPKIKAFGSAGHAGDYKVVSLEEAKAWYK
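40 nM FBPA preincubated 10 min at RT with compound (up to 57.5 uM final), then substrate plus GAPDH/TPI/NAD/arsenate coupling and diaphorase/resazurin added. Fluorescence read after 20 min at RT, 525/598 nm.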
Starred values were filed as active, the others as inactive; ? = inconclusive; / = not tested or not shown. The entries come from a sample that favours hits as a whole. Unless noted, calls come from the whole dose curve; as a rule, active = well fitted curve in the direction sought with a large enough effect; inconclusive = small, poorly fitted or top-dose-only effect, or another doubt; inactive = no such curve, though single readings can be large; an effect the other way counts as inactive or inconclusive.

SMILES	Cycloheximide cs	Sm TGR block	LmPK inh	Shiga inhibitor	Tb PYK inh	FBPA Giardia inh
Cc1cc(C)nc(N/N=C/c2ccccc2OCc2ccc(Cl)cc2)n1	13.0	-1.6%	-1.8%	41.3	6.3%	-6.6%
CN(C)c1oc(COc2ccccc2F)nc1C#N	29.2*	-0.6%	-4.1%	59.0*	2.3%	4.0%
CCC(=O)Nc1ccc2oc(-c3cccnc3)nc2c1	34.7*	2.2%	-3.9%	47.5*	1.0%	-1.2%
CCOc1ccc(CCNC(=O)Cn2c(C)c3cnn(-c4ccccc4)c(=O)c3c2C)cc1	/	2.1%	/	/	-3.7%	/
O=C(C[n+]1ccc2ccccc2c1)c1ccc(NC(=O)c2ccccc2)cc1	-4.0	/	-1.3%	22.0	-6.5%	-4.8%
O=C(CCCOc1ccc(Cl)cc1Cl)Nc1ccccc1C(=O)O	42.5*	6.3%	-4.3%	84.0*	-4.1%	-0.1%
Cc1ccc(NC(=O)CN2CCc3ccccc3C2)cc1F	10.5	-2.2%	-5.1%	28.8	-7.7%	?
CC(C)C[C@@H](CC(=O)N[C@@H](CCCN)CC(=O)N[C@@H]1CCCC[C@H]1C(=O)N[C@H](CC(=O)N[C@@H](CCC(=O)O)CC(=O)O)Cc1c[nH]c2ccccc12)NC(=O)[C@@H]1CCCC[C@H]1N	/	/	/	/	/	-23.6%
CC1=CC(=O)[C@@H]2C[C@H]1C2(C)C	/	/	/	/	/	5.8%
O=C(c1ccccc1)C1NC1c1ccccc1 (stereo not drawn)	61.0*	-14.6%	4.4%	46.5*	6.0%	11.3%
COc1ccc(C2=NNC(c3cc(Cl)cc4c3OCOC4)C2)c(O)c1 (stereo not drawn)	17.1*	/	0.4%	47.7	/	12.8%
Cc1ccc(Sc2c(C)nn(C(=O)c3ccc(Cl)cc3)c2C)cc1	/	5.1%	/	/	8.3%	/
COc1ccc(C2C3C=CCC(c4cccc(/C=C/c5ccccc5)c4)C3C(=O)N2Cc2ccccc2)cc1Cl (stereo not drawn)	36.3*	/	/	35.9*	/	7.9%
Cc1ccc(CNC(=O)Cn2c(=O)oc3ccccc32)o1	-2.5	28.2µM*	-2.1%	-0.5	-6.3%	0.8%
CCN(CC)S(=O)(=O)c1ccc2c(c1)nc(CCC(=O)Nc1ccc3c(c1)OCO3)n2C	1.3	1.7%	1.7%	-1.8	6.0%	-10.3%
Cc1ccc2nc3c(cc(C#N)c(=O)n3-c3nnc(SCc4ccccc4Cl)s3)c(=O)n2c1	/	6.4%	/	/	-7.0%	/
O=C(Nc1ccc(-c2cn3c(n2)SCC3)cc1)c1ccco1	40.0*	1.9%	-22.8%	65.0*	-15.5%	1.9%
NS(=O)(=O)c1ccc(Sc2ccccn2)c([N+](=O)[O-])c1	-2.5	1.6%	5.5%	2.8	-13.8%	1.3%
Cc1cc(C)nc(N/N=C/c2ccccc2OCc2ccccc2)n1	11.7*	-9.2%	-1.8%	32.7	-2.7%	-6.6%
Cc1nc([N+](=O)[O-])c(SCC(O)CCl)n1Cc1ccc(Cl)cc1 (stereo not drawn)	-8.5	/	-0.8%	-17.1	-1.6%	-0.4%
CCOC(=O)N/N=C(\CCC(=O)O)c1cccs1	16.7*	3.6%	-0.8%	35.2*	7.7%	-0.3%
CCOc1ccc(C2=C(C(C)=O)Sc3nnc(C)n3N2C(C)=O)cc1	19.7*	18.1%	/	44.8	2.7%	/
COc1ccc(CNS(=O)(=O)c2cc(C(=O)Nc3cc(Cl)cc(Cl)c3)ccc2F)cc1	/	13.4%	/	/	0.9%	/
CC(C)(C)C(=O)NNC(=O)CCCOc1ccc(Cl)cc1Cl	-1.7	3.3%	8.5%	-6.5	-0.1%	-1.1%
COc1cccc(N(C(=O)c2ccco2)C(C(=O)NC2CCCC2)c2ccc(N(C)C)cc2)c1 (stereo not drawn)	19.8*	-14.5%	0.0%	17.2	-6.7%	-1.4%
SMILES	Cycloheximide cs	Sm TGR block	LmPK inh	Shiga inhibitor	Tb PYK inh	FBPA Giardia inh
CCC(=O)NC(c1ccccc1)c1nc2ccccc2[nH]1 (stereo not drawn)	44.1*	9.5%	-5.6%	67.9*	-3.9%	-9.1%
COc1ccc(NC(=O)c2ncn(-c3ccccc3)n2)cc1Cl	/	-0.8%	/	/	-2.0%	/
CC(=O)n1cc(C=C2C(=O)NC(=O)NC2=O)c2ccccc21	-1.7	?	-0.6%	3.8	28.2µM*	?
CCSc1nnc(NC(=O)COc2ccccc2[N+](=O)[O-])s1	62.4*	-3.0%	-1.0%	184.6*	-0.4%	5.7%
O=c1[nH]c2cc3c(cc2cc1CN(Cc1nnnn1CC1CCCO1)C1CCCCC1)OCO3 (stereo not drawn)	-0.3	?	1.6%	31.4	-11.6%	-4.5%
O=C(Cn1nnc(-c2ccccc2F)n1)NCc1ccco1	12.3	44.7µM*	0.0%	29.1	3.7%	5.6%
Cn1c(NCc2cccs2)nc2ccccc21	32.6*	6.4%	-5.2%	57.2*	4.0%	4.9%
COc1ccccc1OCc1cc(C(=O)NCc2ccc(N3CCCC3=O)cc2)no1	41.7*	-9.5%	1.9%	18.5	12.6%	10.1%
O=c1oc2cc(Cl)ccc2n1CSc1nc2ccccc2s1	30.6*	0.4%	0.6%	57.8*	-20.2%	-6.4%
CN(CC(=O)NCc1ccc(Cl)cc1)S(=O)(=O)c1ccc2c(c1)c(=O)n(C)c(=O)n2C	/	5.5%	/	/	-6.5%	/
C/C(=N/NC(=O)c1ccccc1)C(=O)O	41.7*	?	?	73.6*	6.5%	-19.2%
O=C(CN1CCN(c2cccc(C(F)(F)F)c2)CC1)NCc1ccccc1	-1.4	-6.1%	-2.8%	-9.5	-2.6%	-11.7%
Cc1ccc(C)c(N2CCN(c3c(CN4CCCC4)c(=O)oc4ccccc34)CC2)c1	/	?	/	/	-7.6%	/
O=C(N/N=C/c1cccs1)c1[nH]ncc1Br	54.6*	4.4%	5.1%	118.4*	-18.4%	1.8%
O=C1c2cccc3c([N+](=O)[O-])ccc(c23)C(=O)N1c1ccc(Cl)cn1	-1.6	14.1µM*	3.7%	-21.2	-1.5%	-22.2%
Cc1nnsc1C(=O)NC1CCCCC1	-7.9	16.9%	-4.6%	-10.3	-0.9%	-0.4%
Nc1c(C(=O)Nc2ccccc2F)sc2nc(-c3ccco3)ccc12	46.9*	2.82µM*	4.9%	96.8*	-5.3%	-5.9%
O=C(NNC(=O)c1ccccc1Cl)c1cccs1	31.1	-20.3%	1.5%	35.4*	12.9%	-1.0%
CC(=O)Nc1ccc(OC(=O)Oc2ccc(NC(C)=O)cc2)cc1	5.7	-5.0%	4.0%	-1.8	4.2%	-2.0%
O=C(N/N=C/c1ccccc1O)NC12CC3CC(CC(C3)C1)C2	46.2*	-19.6%	0.4%	139.0*	-9.4%	5.0%
Cc1cc(C(=O)N/N=C2\CCCC(=O)C2)c(C)n1-c1ccccc1	16.7*	-22.7%	10.5%	30.3*	-3.0%	-13.9%
COc1ccc(-c2ccc(CCC(=O)O)n2NC(=O)c2ccc(O)cc2)cc1	7.0	-29.1%	-2.9%	-11.7	2.0%	9.3%

Screening data: PubChem BioAssay, National Center for Advancing Translational Sciences (NCATS)
